# Screening data (PubChem)
# Hits are enriched below; roughly 1.8% of the tested compounds scored in any of these assays.
# ERAP1 inh = human ERAP1 aminopeptidase inhibitors, primary screen, biochemical, single point, plate reader | hit rate 0.15% among 340,000 | recombinant ERAP1, Leu-AMC fluorescence, 60 min | inhibition, % at 10.7 µM;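 active means mean replicate inhibition of at least 30%, or all replicates individually reaching that 30% level; inactive means mean below 30% and not every replicate reaching it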;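 further: 0% = neutral control wells and 100% = L-leucinethiol positive control wells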
# AF4-AF9 inh = inhibitors of AF4 peptide binding to AF9, primary screen, biochemical, AlphaScreen, biotin-AF4 peptide, FLAG-AF9, single point; inhibition, % at 10 µM; hit rate 0.47% among 350,000; Protein AF-9 (Homo sapiens), P42568; AID 651704, 2012;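 active means every replicate reaching a set inhibition limit, whatever the replicate mean, cut at about 25% in these data; inconclusive means mean inhibition reaches that limit but some replicates miss it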;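 further: 0% = plate neutral control median and 100% = total signal loss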
# ERp5 block = inhibitors of ERp5-driven insulin aggregation, primary screen, biochemical, turbidity, absorbance 650 nm, single point. hit rate 0.05% among 350,000. 90 min. inhibition, % at 9.99 µM. Protein disulfide-isomerase A6 (Homo sapiens), Q15084;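 active means mean replicate inhibition above about 25%, with every replicate also reaching it, limit read from the data, passing the limit was not always enough; inconclusive means only one of those two criteria met; inactive means neither criterion met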
# Target sequence (Q15084 whole entry, looked up): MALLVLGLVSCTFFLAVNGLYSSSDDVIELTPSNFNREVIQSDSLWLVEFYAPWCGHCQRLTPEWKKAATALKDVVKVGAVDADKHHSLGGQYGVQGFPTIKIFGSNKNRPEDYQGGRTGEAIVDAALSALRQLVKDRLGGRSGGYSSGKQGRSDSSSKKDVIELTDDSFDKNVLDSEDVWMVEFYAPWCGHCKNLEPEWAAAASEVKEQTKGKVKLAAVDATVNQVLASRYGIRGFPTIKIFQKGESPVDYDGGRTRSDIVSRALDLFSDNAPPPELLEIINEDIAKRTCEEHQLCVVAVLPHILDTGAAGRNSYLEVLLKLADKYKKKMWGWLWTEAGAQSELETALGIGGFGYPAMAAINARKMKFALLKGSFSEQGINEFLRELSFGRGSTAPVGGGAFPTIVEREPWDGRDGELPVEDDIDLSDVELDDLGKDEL
# DENV2 CPE = inhibitors of DENV2 cytopathic effect, primary screen, cell-based, plate reader, single concentration; DENV2-infected cells, cytopathic effect rescue; CPE inhibition, % at 9.99 µM; hit rate 1.7% among 350,000; AID 651640, 2012; in the data active means CPE inhibition above about 20%, passing the limit was not always enough; inconclusive means no clear call, values can overlap the other calls; tested in BHK-21 cells;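 further: 0% = median of neutral control wells and 100% = median of positive control wells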
# PDI inh = inhibitors of human PDI, primary screen, biochemical, turbidity, single point, plate reader. Protein disulfide-isomerase (Homo sapiens), P07237. PDI insulin aggregation turbidity, A650, 90 min. inhibition, % at 10 µM. hit rate 0.052% among 350,000;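 active means mean inhibition across replicates of 30% or more, whatever share of single replicates reach that level; inconclusive means mean inhibition below 30% while every single replicate reaches 30%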
# Numbers without * were called inactive; ? = inconclusive; . = no result shown; ! = repeats disagree.
SMILES,ERAP1 inh,AF4-AF9 inh,ERp5 block,DENV2 CPE,PDI inh
CCCN1[C@@H]2c3ccc(-c4cccc(OC)c4)c(=O)n3C[C@H]1[C@H](CO)[C@H]2C(=O)OC,-5,-1,-1,12,.
COc1ccc(C#Cc2ccc([C@H]3[C@@H](CO)N4CCCCN(C(=O)Cc5cccnc5)C[C@@H]34)cc2)cc1,1,-11,0,1,.
O=C(Cc1cccnc1)N1CCCCN2[C@H](C1)[C@H](c1ccc(C#CC3CCCC3)cc1)[C@@H]2CO,4,2,2,19,.
CNC(=O)OCCc1n(C)cc[n+]1C,102*,-7,-3,-4,4
COc1cc(C(=O)N2Cc3ccccc3-n3nncc3C2)cc(OC)c1OC,4,-5,2,-4,3
CCOC(=O)c1cccc(C2=C(CNC(C)=O)[C@H]3CC[C@@H](C2)N3Cc2ccccc2)c1,-5,-2,7,32*,5
O=S(=O)(c1cc(Cl)cc(Cl)c1)N1Cc2cc(N3CCOCC3)ccc2-n2nncc2C1,-4,1,-2,108*,.
OC1CN2CCCC(O)C2C1O (stereo unspecified),3,-1,0,55*,.
CC1CC(OC(=O)c2ccccc2)CC(C)N1C (stereo unspecified),.,.,.,.,-3
CN1C2CCC1CC(OC(=O)c1cccc(O)c1)C2 (stereo unspecified),2,-1,1,29*,.
COC(=O)C1=C(c2c(C)noc2C)C[C@@H]2CC[C@H]1N2C(=O)N1CCC(C)CC1,.,1,0,51*,-3
O=C(Cc1cccnc1)N1CCCCN2[C@H](CO)[C@H](c3ccc(C#CC4(O)CCCC4)cc3)[C@@H]2C1,-1,-3,2,0,.
CC=Cc1ccc2n(c1=O)C[C@@H]1[C@@H](CO)[C@H](C(=O)N(C)C)N[C@H]21 (mixture of isomers),2,0,10,?,.
NCCc1ccccc1,-1,1,-1,43*,.
COC(=O)[C@H]1[C@H](CO)[C@H]2Cn3c(ccc(-c4ccc(F)cc4)c3=O)[C@@H]1N2Cc1cccnc1,2,0,4,-3,.
C/C=C/c1ccc(C2[C@@H]3CN(C(=O)C4CCC4)C[C@H]2N3)cc1 (stereo partly specified),.,.,.,-9,.
NCCc1ccc(S(N)(=O)=O)cc1,-1,-1,-1,6,-1
O=C(CCC(=O)N1C[C@H]2C[C@@H](C1)c1cccc(=O)n1C2)NCc1ccc(F)cc1,0,.,-1,81*,.
COc1ccc(C#Cc2ccc([C@@H]3[C@H]4CN(C(=O)Cc5cccnc5)CCCCN4[C@H]3CO)cc2)cc1,2,-5,6,-8,.
OC[C@H]1[C@@H]2c3ccccc3NC[C@@H]2N1Cc1cccnc1,0,-6,-2,-2,.
N#Cc1cccc(-c2ccc([C@H]3[C@H](CO)N4CCCCN(C(=O)Cc5cccnc5)C[C@@H]34)cc2)c1,-1,-4,0,6,.
O=S(=O)(c1cc(Cl)cc(Cl)c1)N1Cc2cc(-c3ccccc3)ccc2-n2nncc2C1,.,-1,3,14,.
CCN1[C@@H]2Cn3c(ccc(-c4ccc(OC)cc4)c3=O)[C@H]1[C@@H](C(=O)OC)[C@@H]2CO,1,2,-2,-5,.
O=C(O)[C@H]1[C@H](CO)[C@H]2Cn3c(ccc(-c4cccnc4)c3=O)[C@@H]1N2C(=O)Nc1cc(F)ccc1F,-2,0,-1,-1,.
CN1C2CCC1CC(OC(=O)c1ccc([N+](=O)[O-])cc1)C2 (stereo unspecified),4,-1,-3,66*,-12
COc1ccc(NC(=S)N2Cc3ccccc3-n3nncc3C2)c(OC)c1,-1,-7,6,25*,13
Clc1ccc([C@H]2CC3CCC2N3)cn1 (stereo partly specified),0,.,-4,49*!,.
C[N+]1(CC2COC(c3ccco3)O2)CCCCC1 (stereo unspecified),80*,-2,5,1,3
CC(C)[C@H](NC(=O)N1C[C@H]2C[C@@H](C1)c1cccc(=O)n1C2)C(=O)Nc1ccccc1F,.,0,1,58*,.
O=C(O)C[C@@H]1CC[C@H]2NC[C@@H](O)COC[C@@H]2O1,1,-3,-2,2,.
